Laboratory results taken from the supplement of paper PMC7726561.

Molecular target: HLA-C*04:01
Assay: thermal melting temperature (Tm) of peptide-HLA complex; higher = more thermostable pHLA complex
Conditions: C1R-A*02:01
Description: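 Endogenous HLA-C*04:01 ligands were detected in the thermostability assays of both the C1R-A*02:01 and C1R-B*07:02 lines. Lysates were heated 10 min at 37-73 °C and pHLA immunoprecipitated with W6/32. Peptides were quantified by DIA-MS and Tm was taken from a logistic sigmoid fit.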

| Sequence | thermal melting temperature [°C] |
| --- | --- |
| VFDVLDGEEM | 53.4 |
| AWDIAIATM | 50.9 |
| FYDVQFKEL | 53.1 |
| VTDPRVVDL | 53.8 |
| LWDSAVSHF | 55.1 |
| TYEGKPIFL | 52.9 |
| FFEVSPVSF | 49.9 |
| VIDEPVRL | 50 |
| VLDDKLVFV | 61.8 |
| VFDEAIRAV | 61.2 |
| YFDPANGKF | 57.6 |
| NPDDVFREF | 61.2 |
| IYDPNLAFL | 58.9 |
| QFDNYGEEF | 50.8 |
| LFHPSNVEM | 46 |
| FYDERIVVV | 63.9 |
| VFDEAVRV | 52.4 |
| IWDETPLYF | 50.8 |
| SFDDTNEKF | 49.8 |
| HFDPEVYL | 54.6 |
| FFDEVVKQM | 58.8 |
| FWDDAVKEV | 46.6 |
| IFSEKPVFV | 60 |
| VWDLFPEADKV | 54.5 |

Same assay, conditions: C1R-B*07:02

| Sequence | thermal melting temperature [°C] |
| --- | --- |
| VFDVLDGEEM | 60.9 |
| AWDIAIATM | 49.6 |
| FYDVQFKEL | 52.5 |
| VTDPRVVDL | 52.7 |
| LWDSAVSHF | 55.6 |
| TYEGKPIFL | 51.5 |
| FFEVSPVSF | 46.6 |
| VIDEPVRL | 50.3 |
| VLDDKLVFV | 48.9 |
| VFDEAIRAV | 61.5 |
| YFDPANGKF | 57.5 |
| NPDDVFREF | 62.7 |
| IYDPNLAFL | 56 |
| QFDNYGEEF | 55.5 |
| LFHPSNVEM | 46.4 |
| FYDERIVVV | 62.3 |
| VFDEAVRV | 50.6 |
| IWDETPLYF | 51.8 |
| SFDDTNEKF | 48.2 |
| HFDPEVYL | 53.2 |
| FFDEVVKQM | 60.5 |
| FWDDAVKEV | 48.3 |
| IFSEKPVFV | 57 |
| VWDLFPEADKV | 52.4 |
